Reference: article PMC5540273 (PLoS ONE, 2017)
Several values for one entry are separate records, joined by “and”; a condition that tells them apart may be missing. Equal values may be shown once. Read-outs that look alike come from different tables or passages of the source.

Legend:
GRK4 = settings: concentration: 1 μM, replicates: in singlicate, n = 1
GRK7 = settings: concentration: 1 μM, replicates: in singlicate, n = 1
GSK3A = settings: concentration: 1 μM, replicates: in singlicate, n = 1
GSK3B = settings: n = 1
HASPIN = test system: T1, HASPIN; settings: concentration: 1 μM, replicates: in singlicate, n = 1
T1 construct: gene GSG2

HCK = settings: concentration: 1 μM, replicates: in singlicate, n = 1
HIPK1 = settings: concentration: 1 μM, replicates: in singlicate, n = 1
HIPK2 = settings: concentration: 1 μM, replicates: in singlicate, n = 1
HIPK3 = settings: concentration: 1 μM, replicates: in singlicate, n = 1
HIPK4 = settings: concentration: 1 μM, replicates: in singlicate, n = 1
[1] = concentration: 1 μM, replicates: in singlicate
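Note: KINOMEscan kinase panel screen.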

Compound: Cc1nnc(-c2ccc3occ(-c4ccc(C(C)O)cc4)c3c2)o1 (centres unmarked)
- %Inh (GRK4): 1%
- %Inh (GRK7): 11%
- %Inh (GSK3A): 73%
- %Inh (GSK3B; [1]): 19%
- %Inh (HASPIN): 29%
- %Inh (HCK): 6%
- %Inh (HIPK1): 67%
- %Inh (HIPK2): 56%
- %Inh (HIPK3): 41%
- %Inh (HIPK4): 33%

Compound: COc1ccc(Nc2ncc(C#N)c(Nc3ccccc3C(N)=O)n2)cc1N1CCN(C)CC1.Cl [GSK1558669]
- %Inh (GRK4): 96%
- %Inh (GRK7): 46%
- %Inh (GSK3A): 99.8%
- %Inh (GSK3B; [1]): 99.8%
- %Inh (HASPIN): 88%
- %Inh (HCK): 98.8%
- %Inh (HIPK1): 100%
- %Inh (HIPK2): 98.8%
- %Inh (HIPK3): 99.8%
- %Inh (HIPK4): 89%

Compound: COc1cc2ncn(-c3cc(OCc4sccc4Cl)c(C(N)=O)s3)c2cc1OC [GSK448459]
- %Inh (GRK4): 30%
- %Inh (GRK7): 0%
- %Inh (GSK3A): 0%
- %Inh (GSK3B; [1]): 6%
- %Inh (HASPIN): 5%
- %Inh (HCK): 0%
- %Inh (HIPK1): 44%
- %Inh (HIPK2): 28%
- %Inh (HIPK3): 23%
- %Inh (HIPK4): 69%

Compound: COc1ccc(Nc2nccc(N3CCC(NC(=O)Nc4cccc(C(C)=O)c4)C3)n2)cc1 (centres unmarked) [GSK1379731]
- %Inh (GRK4): 0%
- %Inh (GRK7): 0%
- %Inh (GSK3A): 22%
- %Inh (GSK3B; [1]): 7%
- %Inh (HASPIN): 17%
- %Inh (HCK): 0%
- %Inh (HIPK1): 0%
- %Inh (HIPK2): 0%
- %Inh (HIPK3): 1%
- %Inh (HIPK4): 0%

Compound: Cc1ccc(C(=O)NCC(N)=O)cc1-n1c(C)cc(OCc2ccc(F)cc2F)c(Br)c1=O
- %Inh (GRK4): 0%
- %Inh (GRK7): 0%
- %Inh (GSK3A): 58%
- %Inh (GSK3B; [1]): 0%
- %Inh (HASPIN): 0%
- %Inh (HCK): 21%
- %Inh (HIPK1): 46%
- %Inh (HIPK2): 0%
- %Inh (HIPK3): 0%
- %Inh (HIPK4): 0%

Compound: NCC(NC(=O)c1cc(-c2cn[nH]c2)c(-c2ccnc3[nH]ccc23)s1)c1ccccc1.O=C(O)C(F)(F)F.O=C(O)C(F)(F)F (centres unmarked) [GSK1325775]
- %Inh (GRK4): 64%
- %Inh (GRK7): 51%
- %Inh (GSK3A): 38%
- %Inh (GSK3B; [1]): 48%
- %Inh (HASPIN): 84%
- %Inh (HCK): 0%
- %Inh (HIPK1): 88%
- %Inh (HIPK2): 96.7%
- %Inh (HIPK3): 98.4%
- %Inh (HIPK4): 94.8%

Compound: Cn1ccc2ncnc(Oc3ccc(NC(=O)Nc4ccncc4)c(Cl)c3)c21
- %Inh (GRK4): 19%
- %Inh (GRK7): 0%
- %Inh (GSK3A): 29%
- %Inh (GSK3B; [1]): 0%
- %Inh (HASPIN): 28%
- %Inh (HCK): 0%
- %Inh (HIPK1): 17%
- %Inh (HIPK2): 0%
- %Inh (HIPK3): 0%
- %Inh (HIPK4): 0%

Compound: COC(=O)Nc1nc2cc(Oc3ccc(NC(=O)Nc4cc(F)ccc4F)cc3)ccc2[nH]1.Cl [GW701424]
- %Inh (GRK4): 0%
- %Inh (GRK7): 0%
- %Inh (GSK3A): 3%
- %Inh (GSK3B; [1]): 11%
- %Inh (HASPIN): 0%
- %Inh (HCK): 6%
- %Inh (HIPK1): 0%
- %Inh (HIPK2): 0%
- %Inh (HIPK3): 5%
- %Inh (HIPK4): 29%

Compound: Cc1cccc(Cn2ccn3c(=O)cc(N4CCOCC4)nc23)c1 [GSK2297542]
- %Inh (GRK4): 0%
- %Inh (GRK7): 0%
- %Inh (GSK3A): 10%
- %Inh (GSK3B; [1]): 3%
- %Inh (HASPIN): 0%
- %Inh (HCK): 0%
- %Inh (HIPK1): 28%
- %Inh (HIPK2): 0%
- %Inh (HIPK3): 30%
- %Inh (HIPK4): 15%

Compound: CN(C1=C(c2ccccc2)C(=O)NC1=O)c1ccccc1 [SB-334860]
- %Inh (GRK4): 0%
- %Inh (GRK7): 0%
- %Inh (GSK3A): 13%
- %Inh (GSK3B; 1 µM): 0%
- %Inh (HASPIN): 0%
- %Inh (HCK): 0%
- %Inh (HIPK1): 3%
- %Inh (HIPK2): 0%
- %Inh (HIPK3): 15%
- %Inh (HIPK4): 2%

Compound: Cc1c(Cn2c(C)nn3c(=O)cc(N4CCOC(C)C4)nc23)cccc1C(F)(F)F (centres unmarked) [GSK2344444]
- %Inh (GRK4): 0%
- %Inh (GRK7): 0%
- %Inh (GSK3A): 0%
- %Inh (GSK3B; [1]): 10%
- %Inh (HASPIN): 0%
- %Inh (HCK): 0%
- %Inh (HIPK1): 0%
- %Inh (HIPK2): 0%
- %Inh (HIPK3): 7%
- %Inh (HIPK4): 0%

Compound: CN1c2ccc(NCc3ccc(F)cc3)cc2-c2c(cnn2C)S1(=O)=O
- %Inh (GRK4): 0%
- %Inh (GRK7): 0%
- %Inh (GSK3A): 22%
- %Inh (GSK3B; [1]): 0%
- %Inh (HASPIN): 37%
- %Inh (HCK): 8%
- %Inh (HIPK1): 6%
- %Inh (HIPK2): 0%
- %Inh (HIPK3): 0%
- %Inh (HIPK4): 0%

Compound: COc1ccc(COc2cc(-n3cnc4ccccc43)sc2C(N)=O)cc1 [GSK1024304]
- %Inh (GRK4): 1%
- %Inh (GRK7): 0%
- %Inh (GSK3A): 14%
- %Inh (GSK3B; [1]): 0%
- %Inh (HASPIN): 0%
- %Inh (HCK): 0%
- %Inh (HIPK1): 18%
- %Inh (HIPK2): 18%
- %Inh (HIPK3): 21%
- %Inh (HIPK4): 8%

Compound: COc1ccc(CNC(=O)NC2CCN(c3ccnc(Nc4ccc(OC)cc4)n3)C2)cc1 (centres unmarked) [GSK1379727]
- %Inh (GRK4): 4%
- %Inh (GRK7): 0%
- %Inh (GSK3A): 0%
- %Inh (GSK3B; [1]): 0%
- %Inh (HASPIN): 19%
- %Inh (HCK): 0%
- %Inh (HIPK1): 0%
- %Inh (HIPK2): 40%
- %Inh (HIPK3): 23%
- %Inh (HIPK4): 0%

Compound: Cl.Cl.Cl.Fc1ccc(-c2ncn(C3CCNCC3)c2-c2ccnc(Nc3ccccc3)n2)cc1 [SB-238039]
- %Inh (GRK4; 1 µM): 8% and 46%
- %Inh (GRK7; 1 µM): 0% and 37%
- %Inh (GSK3A; 1 µM): 57% and 10%
- %Inh (GSK3B; concentration: 1 μM, replicates: in singlicate, 1 µM): 47% and 17%
- %Inh (HASPIN; 1 µM): 58% and 0%
- %Inh (HCK; 1 µM): 65% and 34%
- %Inh (HIPK1; 1 µM): 29% and 64%
- %Inh (HIPK2; 1 µM): 31% and 30%
- %Inh (HIPK3; 1 µM): 8% and 0%
- %Inh (HIPK4; 1 µM): 17% and 0%

Compound: CCCCCc1nc2c(N)ncnc2n1CCCCC [SKF-97255]
- %Inh (GRK4): 21%
- %Inh (GRK7): 0%
- %Inh (GSK3A): 0%
- %Inh (GSK3B; [1]): 34%
- %Inh (HASPIN): 2%
- %Inh (HCK): 26%
- %Inh (HIPK1): 43%
- %Inh (HIPK2): 0%
- %Inh (HIPK3): 13%
- %Inh (HIPK4): 1%

Compound: Fc1ccc(-c2nn3c(OCC(F)(F)F)cccc3c2-c2ccncc2)cc1 [GW514784]
- %Inh (GRK4): 0%
- %Inh (GRK7): 0%
- %Inh (GSK3A): 10%
- %Inh (GSK3B; [1]): 0%
- %Inh (HASPIN): 67%
- %Inh (HCK): 0%
- %Inh (HIPK1): 0%
- %Inh (HIPK2): 0%
- %Inh (HIPK3): 5%
- %Inh (HIPK4): 0%
